# According to PubChem BioAssay (NCATS):
# Records with an inconclusive call do not appear. Entries that show only a call come without a potency. Activity calls are given as the source filed them. Unless noted, calls follow the shape of the dose curve; as a rule, active = well fitted curve in the direction sought with a large enough effect; inconclusive = small, poorly fitted or top-dose-only effect, or another doubt; inactive = no such curve, though single readings can be large; an effect the other way counts as inactive or inconclusive.
# How the values were obtained:
# [1] = biological target: ATP-dependent 6-phosphofructokinase (Trypanosoma brucei brucei) (UniProt O15648); assay: qHTS Assay to Find Inhibitors of T. brucei phosphofructokinase: hit validation (AID 492961); also: series mostly up to about 51 µM
# ATP-dependent 6-phosphofructokinase (Trypanosoma brucei brucei), sequence (O15648 whole entry, looked up): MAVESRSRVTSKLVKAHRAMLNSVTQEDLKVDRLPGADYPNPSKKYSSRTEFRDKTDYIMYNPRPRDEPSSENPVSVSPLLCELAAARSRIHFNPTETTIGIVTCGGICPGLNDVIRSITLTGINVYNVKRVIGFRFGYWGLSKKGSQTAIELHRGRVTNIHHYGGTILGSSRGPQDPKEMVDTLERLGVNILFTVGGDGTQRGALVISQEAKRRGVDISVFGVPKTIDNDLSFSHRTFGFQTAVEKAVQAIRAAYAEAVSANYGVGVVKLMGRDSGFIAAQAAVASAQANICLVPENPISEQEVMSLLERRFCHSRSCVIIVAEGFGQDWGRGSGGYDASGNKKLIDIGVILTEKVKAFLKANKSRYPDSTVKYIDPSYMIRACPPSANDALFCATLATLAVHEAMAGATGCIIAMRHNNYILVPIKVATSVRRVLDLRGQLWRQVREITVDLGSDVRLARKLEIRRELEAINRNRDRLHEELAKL
# How it was run: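 Luminescence from ADP-Glo reports ADP generated as T. brucei PFK (1.25 nM) phosphorylates 0.5 mM fructose-6-phosphate using 0.1 mM ATP. Reactions ran 45 min at room temperature, pH 8.0.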
# [2] = biological target: D(1A) dopamine receptor (Homo sapiens) (UniProt P21728); assay: HTS Assay for Allosteric Agonists of the Human D1 Dopamine Receptor: Primary Screen for Agonists (AID 488981)
# D(1A) dopamine receptor (Homo sapiens), sequence (P21728 whole entry, looked up): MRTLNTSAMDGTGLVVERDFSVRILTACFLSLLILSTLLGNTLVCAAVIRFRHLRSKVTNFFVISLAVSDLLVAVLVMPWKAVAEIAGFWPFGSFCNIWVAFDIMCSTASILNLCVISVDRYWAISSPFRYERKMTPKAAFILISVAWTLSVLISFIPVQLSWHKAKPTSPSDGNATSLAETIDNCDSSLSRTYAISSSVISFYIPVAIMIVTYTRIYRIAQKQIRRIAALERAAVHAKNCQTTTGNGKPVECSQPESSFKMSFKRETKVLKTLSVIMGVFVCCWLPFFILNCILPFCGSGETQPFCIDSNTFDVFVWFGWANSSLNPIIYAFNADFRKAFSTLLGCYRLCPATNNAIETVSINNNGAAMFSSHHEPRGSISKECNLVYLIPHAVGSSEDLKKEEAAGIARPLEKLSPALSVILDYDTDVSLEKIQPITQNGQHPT
# How it was run: (§1)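 Tetracycline-induced HEK293 Trex D1 cells with forced coupling to calcium, loaded with no-wash calcium dye; kinetic fluorescence read 180 s after compound addition for agonism, then a further 180 s after an EC20 dopamine challenge for potentiation.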
# [3] = biological target: D(1A) dopamine receptor (Homo sapiens) (UniProt P21728); assay: HTS Assay for Allosteric Agonists of the Human D1 Dopamine Receptor: Primary Screen for Potentiators (AID 488982)
# How it was run: as §1
# [4] = biological target: D(1A) dopamine receptor (Homo sapiens) (UniProt P21728); assay: HTS Assay for Allosteric Agonists of the Human D1 Dopamine Receptor: Primary Screen for Antagonists (AID 488983);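 also: calcium flux response to an EC80 dopamine challenge measured with no-wash dye; nearly all actives have a fitted effect of over 65% in size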
# How it was run: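 Screening of inducible HEK293 T-REx D1 cells: compound first, EC80 dopamine 180 s later, each phase read kinetically for calcium over 180 s.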
# [5] = Validation screen for small molecules that induce genotoxicity in human embryonic kidney (HEK293T) cells expressing luciferase-tagged ELG1 (AID 493106)
# How it was run: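 Reporter-gene quantitative HTS in HEK293T cells carrying luciferase-tagged ELG1, whose level climbs under genotoxic stress. Compound exposure lasts 16 hr at 37 °C before luciferase detection.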
# [6] = biological target: ATPase family AAA domain-containing protein 5 (Homo sapiens) (UniProt Q96QE3); assay: Validation screen for small molecules that inhibit ELG1-dependent DNA repair in human embryonic kidney (HEK293T) cells expressing luciferase-tagged ELG1 (AID 493107);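 also: cells co-treated with the DNA-damaging agent 5-fluorouridine alongside compound; series mostly up to about 46 µM; inhibitors lower the ELG1-luciferase luminescence signal; nearly all actives have a fitted effect of over 70% in size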
# ATPase family AAA domain-containing protein 5 (Homo sapiens), sequence (Q96QE3 whole entry, looked up, the tested form may be a part): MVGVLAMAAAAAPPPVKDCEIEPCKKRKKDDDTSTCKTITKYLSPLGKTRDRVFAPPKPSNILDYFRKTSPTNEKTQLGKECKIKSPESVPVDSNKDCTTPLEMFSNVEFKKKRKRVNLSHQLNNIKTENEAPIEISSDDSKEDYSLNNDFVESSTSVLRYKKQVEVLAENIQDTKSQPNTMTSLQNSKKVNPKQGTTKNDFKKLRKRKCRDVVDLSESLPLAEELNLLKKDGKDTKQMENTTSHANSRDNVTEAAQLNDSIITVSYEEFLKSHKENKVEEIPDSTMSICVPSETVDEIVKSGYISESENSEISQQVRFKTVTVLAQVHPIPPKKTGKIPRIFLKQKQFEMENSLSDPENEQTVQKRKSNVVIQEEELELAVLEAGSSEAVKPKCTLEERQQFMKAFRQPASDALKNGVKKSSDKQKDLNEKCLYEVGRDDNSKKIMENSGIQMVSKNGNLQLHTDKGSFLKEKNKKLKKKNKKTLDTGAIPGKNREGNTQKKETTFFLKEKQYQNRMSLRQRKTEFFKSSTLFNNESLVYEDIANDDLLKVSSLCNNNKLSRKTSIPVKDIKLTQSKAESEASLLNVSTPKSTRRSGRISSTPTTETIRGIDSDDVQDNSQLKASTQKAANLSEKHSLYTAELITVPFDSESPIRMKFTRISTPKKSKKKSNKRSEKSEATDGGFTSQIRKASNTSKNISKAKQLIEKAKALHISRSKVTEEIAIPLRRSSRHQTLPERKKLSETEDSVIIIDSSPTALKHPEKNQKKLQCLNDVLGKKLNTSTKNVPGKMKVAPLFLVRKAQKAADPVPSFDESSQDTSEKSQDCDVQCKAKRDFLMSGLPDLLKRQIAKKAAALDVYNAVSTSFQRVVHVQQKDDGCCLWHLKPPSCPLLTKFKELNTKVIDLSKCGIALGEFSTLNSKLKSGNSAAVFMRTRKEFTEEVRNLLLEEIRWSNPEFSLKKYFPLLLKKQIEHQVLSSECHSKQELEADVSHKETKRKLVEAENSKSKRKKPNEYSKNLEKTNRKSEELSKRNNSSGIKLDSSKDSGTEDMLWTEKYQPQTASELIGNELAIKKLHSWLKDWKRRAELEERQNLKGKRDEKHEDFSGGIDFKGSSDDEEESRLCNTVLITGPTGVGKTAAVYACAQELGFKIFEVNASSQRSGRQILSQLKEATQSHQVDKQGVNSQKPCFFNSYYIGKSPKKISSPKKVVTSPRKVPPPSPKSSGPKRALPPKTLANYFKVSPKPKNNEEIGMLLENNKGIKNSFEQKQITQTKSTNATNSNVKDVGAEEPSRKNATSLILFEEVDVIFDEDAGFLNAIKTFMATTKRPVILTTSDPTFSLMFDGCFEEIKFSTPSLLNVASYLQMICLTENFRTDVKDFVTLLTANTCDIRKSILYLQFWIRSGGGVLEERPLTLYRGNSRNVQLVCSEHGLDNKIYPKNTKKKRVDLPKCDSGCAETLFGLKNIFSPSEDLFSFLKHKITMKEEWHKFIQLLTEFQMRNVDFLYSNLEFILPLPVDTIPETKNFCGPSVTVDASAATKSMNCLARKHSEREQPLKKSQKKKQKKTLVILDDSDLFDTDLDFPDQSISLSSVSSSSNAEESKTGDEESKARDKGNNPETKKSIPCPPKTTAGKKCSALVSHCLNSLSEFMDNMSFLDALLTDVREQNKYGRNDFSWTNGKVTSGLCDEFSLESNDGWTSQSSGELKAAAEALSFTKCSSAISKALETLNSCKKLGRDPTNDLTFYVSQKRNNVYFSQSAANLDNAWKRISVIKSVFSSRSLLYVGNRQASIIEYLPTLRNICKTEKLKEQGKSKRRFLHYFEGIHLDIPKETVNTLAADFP
# How it was run: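 Quantitative HTS in HEK293T cells carrying luciferase-tagged ELG1, stimulated with 5-fluorouridine alongside compound for 16 hr. Loss of luciferase signal marks inhibition of ELG1 response.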
# [7] = Nrf2 qHTS screen for inhibitors: Validation (AID 493153; active = well fitted inhibition curve with a large enough effect in the main read-out, with a control signal flat, not every such curve was filed as active; also: potency is read from the fitted curve at half-maximal effect); settings: Potency: luciferase luminescence; viability change: measured here: cytotoxicity max response
# How it was run: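 Dose-response validation uses reporter A549 cells with firefly luciferase under an antioxidant response element. Compounds stay on cells 18-24 h at 37°C, and luminescence indicates Nrf2-driven transcription.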
# [8] = qHTS for Inhibitors of Cell Surface uPA Generation: Validation Assay (AID 493164);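 also: RAW 264.7 macrophage cells exposed to compound for 18 h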
# How it was run: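 RAW 264.7, 4000 cells/well, o/n plating; cpd 7-pt 1:5 dilution 2.45 nM–38.3 uM final; 18 h, 37 C/5% CO2; ATP-Lite, 5 s luminescence exposure.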
# [9] = biological target: Peptidyl-prolyl cis-trans isomerase NIMA-interacting 1 (Homo sapiens) (UniProt Q13526); assay: qHTS Validation Assay to Find Inhibitors of Pin1 (AID 504536; active = well fitted inhibition curve with a large enough effect in the polarisation, with a control signal flat, not every such curve was filed as active; the % refers to the polarisation)
# Peptidyl-prolyl cis-trans isomerase NIMA-interacting 1 (Homo sapiens), sequence (Q13526 whole entry, looked up): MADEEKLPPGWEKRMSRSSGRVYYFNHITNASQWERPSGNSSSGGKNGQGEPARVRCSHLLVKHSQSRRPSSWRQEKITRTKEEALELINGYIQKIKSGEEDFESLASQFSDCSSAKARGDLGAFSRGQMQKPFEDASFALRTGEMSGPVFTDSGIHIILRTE
# How it was run: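 Fluorescence polarization competition: compounds (titration) displace HiFluor-488-labeled Pin1-1b peptide from Pin1 (0.3 uM final) in pH 7.5 HEPES buffer with DTT, 10 min at room temperature; %Activity normalized to no-enzyme wells, curves fitted.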
# [10] = biological target: Phosphoglycerate kinase, glycosomal (Trypanosoma brucei brucei) (UniProt P07378); assay: qHTS Validation Assay to Find Inhibitors of Phosphoglycerate Kinase (AID 504547)
# Phosphoglycerate kinase, glycosomal (Trypanosoma brucei brucei), sequence (P07378 whole entry, looked up): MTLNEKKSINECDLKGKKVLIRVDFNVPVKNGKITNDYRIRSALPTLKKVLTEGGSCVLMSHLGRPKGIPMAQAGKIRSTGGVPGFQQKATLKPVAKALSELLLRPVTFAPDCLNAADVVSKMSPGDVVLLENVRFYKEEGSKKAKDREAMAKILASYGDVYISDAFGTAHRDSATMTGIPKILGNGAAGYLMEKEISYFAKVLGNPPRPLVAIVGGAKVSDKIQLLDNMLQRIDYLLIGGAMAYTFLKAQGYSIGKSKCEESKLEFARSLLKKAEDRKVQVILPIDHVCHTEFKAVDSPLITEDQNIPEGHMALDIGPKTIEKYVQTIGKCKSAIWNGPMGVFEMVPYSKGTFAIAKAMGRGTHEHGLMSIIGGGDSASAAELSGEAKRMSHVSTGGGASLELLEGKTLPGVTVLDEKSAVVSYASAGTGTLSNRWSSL
# How it was run: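 PGK activity was coupled to GAPDH (100nM final), which generates the unstable substrate 1,3-bisphosphoglycerate in-well. Reactions ran 60 minutes at room temperature in 100mM TEA pH 7.6, 5mM MgCl2, 0.01% Tween-20, then Kinase-Glo Plus luminescence was read.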
# [11] = biological target: phosphoglycerate mutase (Leishmania major) (UniProt Q4Q090); assay: qHTS Validation Assay to Find Inhibitors of Phosphoglycerate Mutase (AID 504548);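 also: end-point luminescence from Kinase-GloPlus after the PGAM reaction; series mostly up to about 58 µM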
# phosphoglycerate mutase (Leishmania major), sequence (Q4Q090 1-553): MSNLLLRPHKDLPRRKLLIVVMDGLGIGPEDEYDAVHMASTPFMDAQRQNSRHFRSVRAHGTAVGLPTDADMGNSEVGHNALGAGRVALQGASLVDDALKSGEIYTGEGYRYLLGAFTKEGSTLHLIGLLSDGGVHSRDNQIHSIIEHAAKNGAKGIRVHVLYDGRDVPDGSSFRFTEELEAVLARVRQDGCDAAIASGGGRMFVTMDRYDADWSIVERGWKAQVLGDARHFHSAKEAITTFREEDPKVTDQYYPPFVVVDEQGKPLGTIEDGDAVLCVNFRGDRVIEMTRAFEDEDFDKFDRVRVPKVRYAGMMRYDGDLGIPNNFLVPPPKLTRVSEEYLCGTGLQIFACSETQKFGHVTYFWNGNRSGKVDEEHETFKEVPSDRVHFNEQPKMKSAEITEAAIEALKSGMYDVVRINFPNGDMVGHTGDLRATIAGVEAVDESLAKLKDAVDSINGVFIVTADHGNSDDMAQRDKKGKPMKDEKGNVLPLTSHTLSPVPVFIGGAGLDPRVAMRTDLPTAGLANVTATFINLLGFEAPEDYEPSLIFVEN
# How it was run: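 Inhibition of L. major PGAM was assessed by Kinase-GloPlus luminescence following a 45-minute room-temperature reaction with enzyme at 1.25nM final.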
# [12] = biological target: Ubiquitin carboxyl-terminal hydrolase 1 (Homo sapiens) (UniProt O94782); assay: Inhibitors of USP1/UAF1: Pilot qHTS (AID 504865);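 also: rhodamine fluorescence freed from ubiquitin-rhodamine substrate followed over time; top concentration of the series differs between compounds; nearly all actives have a fitted effect of over 35% in size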
# Ubiquitin carboxyl-terminal hydrolase 1 (Homo sapiens), sequence (O94782 whole entry, looked up): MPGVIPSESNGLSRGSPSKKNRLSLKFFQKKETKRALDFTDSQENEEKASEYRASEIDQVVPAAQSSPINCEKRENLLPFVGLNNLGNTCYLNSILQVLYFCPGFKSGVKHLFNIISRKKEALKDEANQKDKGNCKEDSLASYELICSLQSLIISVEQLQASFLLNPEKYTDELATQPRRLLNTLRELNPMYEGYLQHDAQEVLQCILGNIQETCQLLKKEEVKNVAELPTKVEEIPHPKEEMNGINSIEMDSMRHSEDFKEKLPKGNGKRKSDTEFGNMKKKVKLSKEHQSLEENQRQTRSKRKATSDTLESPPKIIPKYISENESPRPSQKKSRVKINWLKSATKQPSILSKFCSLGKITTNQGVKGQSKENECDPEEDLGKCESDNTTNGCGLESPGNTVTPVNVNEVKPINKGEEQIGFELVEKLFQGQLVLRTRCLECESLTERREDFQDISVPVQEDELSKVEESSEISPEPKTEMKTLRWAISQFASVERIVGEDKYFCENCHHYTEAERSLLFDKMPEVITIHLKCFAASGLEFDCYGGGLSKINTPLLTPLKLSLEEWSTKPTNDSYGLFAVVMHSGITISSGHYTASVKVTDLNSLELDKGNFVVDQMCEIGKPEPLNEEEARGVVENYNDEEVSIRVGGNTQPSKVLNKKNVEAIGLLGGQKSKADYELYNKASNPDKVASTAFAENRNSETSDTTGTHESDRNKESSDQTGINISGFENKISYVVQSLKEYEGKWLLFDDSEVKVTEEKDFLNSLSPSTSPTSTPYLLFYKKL
# How it was run: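 1nM USP1/UAF1 + cpd, 15 min RT; start w/ Ub-Rho 150nM final; kinetic FL 480/540 nm, 6 reads q60 s. Buffer 50mM HEPES pH 7.8, 0.5mM EDTA, 1mM TCEP, 0.01% Tween-20, 0.1 mg/ml BSA.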
# [13] = qHTS for Inhibitors of ATXN expression: Validation of Cytotoxic Assay (AID 588349);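 also: cells exposed to compound for 72 hr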
# How it was run: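 HEK293, compound dose series, 72 hr / 37 degrees C; viability via CellTiter Glo (intracellular ATP).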
# [14] = qHTS for Inhibitors of ATXN expression: Validation (AID 588378); also: series mostly up to about 57 µM; nearly all actives have a fitted effect of over 75% in size
# How it was run: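 Cells: HEK293-ATXN2-FFLuc, phenol-red free DMEM, 2 h attachment. Compound pin-transfer, 24 h, 37 degrees C, 5% CO2. CellTiter-Fluor 30 min, Ex405/Em525; Bright-Glo 5 min, luminescence 2 s exposure.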
# [15] = biological target: Transient receptor potential cation channel subfamily V member 1 (Homo sapiens) (UniProt Q8NER1); assay: HTS Assay for Compounds that Act as Enhancers of the Vanilloid Receptor 1 (AID 488979)
# How it was run: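 TRPV1 cells loaded with Fluo-8 calcium dye; compound added and Ca2+ signal (ex 480/em 520 nm) followed 3 min, then capsaicin at EC20 added and read 2 more min to detect enhancement.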
# [16] = biological target: Thyrotropin receptor (Homo sapiens) (UniProt P16473); assay: qHTS Assay for Antagonists of the Thyroid Stimulating Hormone Receptor (AID 488980); also: series mostly up to about 58 µM
# How it was run: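 TSHR-HEK293 cells; 70 uM RO 20-1724 PDE inhibitor; compound + EC80 TSH (4 nM final); anti-cAMP cryptate antibody/cAMP-d2 in lysis buffer, 30 min RT; HTRF 665/620 nm read.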
# [17] = biological target: Thyrotropin-releasing hormone receptor (Homo sapiens) (UniProt P34981); assay: qHTS for Small Molecule Agonists and Allosteric Enhancers of Human TRH Receptor: Validation Screen for Agonists (AID 493127;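 active = calcium activation more than 3 SD above the typical response in the agonist read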;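 also: intracellular calcium rise by fluo-8 fluorescence before TRH EC20 addition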); settings: TRH receptor agonist cell assay; at 2 µM; stronger effect = higher value
# How it was run: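 Gq-coupled calcium mobilization in TRHR cells after compound addition, monitored kinetically with fluo-8 dye on an FDSS reader.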
# [18] = biological target: Galactokinase (Homo sapiens) (UniProt P51570); assay: qHTS Validation Assay for Inhibitors of Human Galactokinase (GALK) (AID 493189)
# How it was run: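 Luminescence from leftover ATP (Kinase-Glo Plus, 10 min) served as read-out after a 1 h room-temperature reaction of 5 nM GALK, 100 uM galactose and 35 uM ATP at pH8.0.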
# [19] = Validation screen for small molecules that induce DNA re-replication in SW480 colon adenocarcinoma cells (AID 504364)
# How it was run: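 Cells are treated 48 hr with test compound, stained 40 min with Hoechst at 37 C, and scanned for nuclear fluorescence; compounds inducing re-replication increase nuclei with elevated intensity.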
# [20] = biological target: Tyrosyl-DNA phosphodiesterase 1 (Homo sapiens) (UniProt Q9NUW8); assay: Confirmation Assay for Inhibitors of Tyrosyl-DNA Phosphodiesterase (TDP1) (AID 489007); settings: recombinant human TDP1 enzymatic activity, dose-response; also: potency is read from the fitted curve at half-maximal effect; nearly all actives have a fitted effect of over 40% in size
# How it was run: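 Confirmation of primary-screen follow-ups in a qHTS format. Substrate cleavage by Tdp1 (1 nM) of a 3'-phosphotyrosine-FITC, 5'-biotin oligo (15 nM) was monitored as decreased AlphaScreen signal after a 5 min room-temperature reaction.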
structure (smiles),measurement,setting,value
O=C(Nc1ncc([N+](=O)[O-])s1)c1cccs1,Potency,[1],inactive
CN1CCN(C2=Nc3ccccc3Sc3ccc(Cl)cc32)CC1,Potency,[1],inactive
CCCCC(CC)COC(=O)c1ccc(N(C)C)cc1 (stereo unspecified),Potency,[1],inactive
CCOC(=O)[C@H](CCc1ccccc1)N[C@@H](C)C(=O)N1[C@H](C(=O)O)C[C@H]2CCCC[C@@H]21,outcome,[2],inactive
same,outcome,[3],inactive
same,outcome,[4],inactive
same,Potency,[1],inactive
same,outcome,[5],inactive
same,outcome,[6],inactive
same,Potency,[7],inactive
same,viability change,[7],-5.88%
same,outcome,[8],inactive
same,outcome,[9],inactive
same,outcome,[10],inactive
same,outcome,[11],inactive
same,Potency,[12],inactive
same,outcome,[13],inactive
same,outcome,[14],inactive
CNCCCCOc1ccccc1Cc1ccccc1,Potency,[1],inactive
CCCCCCCCCCCCCCCC(=O)O,Potency,[1],inactive
N/C(=N\N=C\c1ccc(Cl)cc1)N/N=C/c1ccc(Cl)cc1,Potency,[1],inactive
CCCN(CCc1cccs1)[C@H]1CCc2c(O)cccc2C1,Potency,[1],inactive
Oc1ccccc1C=NCc1ccccc1,Potency,[1],inactive
CCCCC(CC)COC(=O)/C=C/c1ccc(OC)cc1 (stereo unspecified),Potency,[1],inactive
FC1(F)C(F)(F)C(F)(F)C2(F)C(F)(F)C(F)(F)C(F)(F)C(F)(F)C2(F)C1(F)F (stereo unspecified),Potency,[1],inactive
NC(N)=NN=C(/C=C/c1ccc([N+](=O)[O-])o1)/C=C/c1ccc([N+](=O)[O-])o1,Potency,[1],inactive
CN=C(N)NCCC[C@H](N)C(=O)O,outcome,[2],inactive
same,outcome,[3],inactive
same,outcome,[4],inactive
same,outcome,[5],inactive
same,outcome,[6],inactive
same,Potency,[7],inactive
same,viability change,[7],2.51%
same,outcome,[8],inactive
same,outcome,[9],inactive
same,outcome,[10],inactive
same,outcome,[11],inactive
same,Potency,[12],inactive
same,outcome,[13],inactive
same,outcome,[14],inactive
C#C[C@]1(O)CC[C@H]2[C@@H]3CCC4=CC(=O)CC[C@@H]4[C@H]3CC[C@@]21CC,Potency,[1],inactive
O=C(CN1CCN(Cc2ccc3c(c2)OCO3)CC1)N1c2ccccc2Sc2ccccc21,Potency,[1],inactive
CN(CCCN1c2ccccc2CCc2ccccc21)CC(=O)c1ccc(Cl)cc1,Potency,[1],inactive
Oc1ccc(Cl)cc1Cc1cc(Cl)ccc1O,Potency,[1],inactive
C[C@@H](O)[C@H]1C(=O)N2C(C(=O)O)=C(S[C@@H]3CN[C@H](CNS(N)(=O)=O)C3)[C@H](C)[C@H]12,Potency,[1],inactive
CC(=O)Nc1ccc(OC(=O)c2ccccc2OC(C)=O)cc1,Potency,[1],inactive
COC(=O)C(c1ccccc1Cl)N1CCc2sccc2C1 (stereo unspecified),Potency,[1],inactive
CC(=O)Nc1ncc([N+](=O)[O-])s1,Potency,[1],inactive
NC(N)=NCc1cccc(I)c1,outcome,[15],inactive
same,outcome,[16],inactive
same,outcome,[2],inactive
same,outcome,[3],inactive
same,outcome,[4],inactive
same,Potency,[1],inactive
same,outcome,[5],inactive
same,outcome,[6],inactive
same,activation,[17],-0.0625% (inactive)
same,Potency,[7],20.6 µM (active)
same,viability change,[7],2.28%
same,outcome,[8],inactive
same,outcome,[18],inactive
same,outcome,[19],inactive
same,outcome,[9],inactive
same,outcome,[10],inactive
same,outcome,[11],inactive
same,Potency,[12],inactive
same,outcome,[13],inactive
same,outcome,[14],inactive
CC[C@H](c1ccc(O)cc1)[C@@H](CC)c1ccc(O)cc1,Potency,[1],inactive
C#C[C@]1(OC(C)=O)CC[C@H]2[C@@H]3CCC4=C/C(=N/O)CC[C@@H]4[C@H]3CC[C@@]21CC,Potency,[1],inactive
CC(=O)OCC1=C(C(=O)O)N2C(=O)[C@@H](NC(=O)CSc3ccncc3)[C@H]2SC1,outcome,[15],inactive
same,outcome,[16],inactive
same,Potency,[20],2 µM (active)
same,activation,[17],0.5% (inactive)
same,outcome,[18],inactive
same,outcome,[19],inactive
O=S(c1cc(Cl)cc(Cl)c1O)c1cc(Cl)cc(Cl)c1O,Potency,[1],inactive
CC(C)(C)NC[C@H](O)COc1nsnc1N1CCOCC1,outcome,[2],inactive
same,outcome,[3],inactive
same,outcome,[4],inactive
same,outcome,[5],inactive
same,outcome,[6],inactive
same,Potency,[7],inactive
same,viability change,[7],2.77%
same,outcome,[8],inactive
same,outcome,[9],inactive
same,outcome,[10],inactive
same,outcome,[11],inactive
same,Potency,[12],inactive
same,outcome,[13],inactive
same,outcome,[14],inactive
CCOC(=O)c1ccc(N)cc1,Potency,[1],inactive
CCCCCCCCCCCCOCCOCCOCCOCCOCCOCCOCCOCCOCCO,Potency,[1],inactive
CCCCCCCCCCCCSCCOCCO,Potency,[1],inactive
CCC(CC)(CC(=O)Nc1cccc(/C=C/c2nc(C3CCC3)cs2)c1)C(=O)O,Potency,[1],inactive
NC1CCN(c2nc3c(cc2F)c(=O)c(C(=O)O)cn3-c2ccc(F)cc2F)C1 (stereo unspecified),Potency,[1],inactive
CN(Cc1ccc(C(C)(C)C)cc1)Cc1cccc2ccccc12,Potency,[1],inactive
CCCCCCCCCCCCCCCCO,Potency,[1],inactive
O=C(O)CCC(=O)Nc1ccc(S(=O)(=O)Nc2nccs2)cc1,Potency,[1],inactive
same,Potency,[12],inactive
O=C(c1ccc(F)cc1)C1CCN(CCn2c(=S)[nH]c3ccccc3c2=O)CC1,Potency,[1],inactive
same,Potency,[12],inactive
O=C1C(=O)c2ccccc2C(O)=C1C1CCC(c2ccc(Cl)cc2)CC1 (stereo unspecified),Potency,[1],inactive
COc1cc([C@H]2Oc3cc([C@H]4Oc5cc(O)cc(O)c5C(=O)[C@@H]4O)ccc3O[C@@H]2CO)ccc1O,Potency,[1],inactive
same,Potency,[12],inactive
CCOc1ccccc1OCCN[C@H](C)Cc1ccc(OC)c(S(N)(=O)=O)c1,Potency,[1],inactive
same,Potency,[12],inactive
CC(=O)N[C@@H](CCC(=O)O)C(=O)O,Potency,[1],inactive
same,Potency,[12],inactive
NCCNC(=O)c1ccc(Cl)cn1,Potency,[1],inactive
same,Potency,[12],inactive
